Assay results reported in PubChem BioAssay AID1159580 (chemical genetic matrix, 2015).
The campaign covered roughly 5,500 compounds. About 2,000 (36%) were called active. Another 18% or so got no clear call; they are omitted. No stated cut-off is given here; in the data, active means normalized growth mostly below about 0.91 (no sharp cut-off); inconclusive means no clear call, values can overlap the other calls; inactive means mostly above about 0.92. Some of the results follow.

Test: chemical genetic growth profiling, strain panel (AID 1159580);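 further: tested at 20 µM; growth read once vehicle control cultures reached saturation at 30 °C; 1 = growth at the plate median or of vehicle wells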
Conditions: growth OD

Measured: normalized growth

CCCCN(CCCC)CCCOC(=O)c1ccc(N)cc1
inactive: S. cerevisiae deletion strains, locus YJR075W, strain HOC1, stronger effect = lower value 0.981 | S. cerevisiae deletion strains, locus YKL009W, strain mrt4, stronger effect = lower value 0.989 | S. cerevisiae deletion strains, locus YKL068W, stronger effect = lower value 0.969 | S. cerevisiae deletion strains, locus YKL085W, strain MDH1 (second series), stronger effect = lower value 0.987 | S. cerevisiae deletion strains, locus YKL085W, strain MDH1, stronger effect = lower value 0.987 | S. cerevisiae deletion strains, locus YKL160W, strain elf1, stronger effect = lower value 0.995 | S. cerevisiae deletion strains, locus YKL190W, strain CNB1, stronger effect = lower value 0.988 | S. cerevisiae deletion strains, locus YKR001C, strain vps1, stronger effect = lower value 0.98 | S. cerevisiae deletion strains, locus YKR026C, strain gcn3, stronger effect = lower value 0.993 | S. cerevisiae deletion strains, locus YKR091W, strain srl3, stronger effect = lower value 0.992 | S. cerevisiae deletion strains, locus YLL001W, strain dnm1, stronger effect = lower value 0.996 | S. cerevisiae deletion strains, locus YLL026W, stronger effect = lower value 0.995 | S. cerevisiae deletion strains, locus YLL041C, strain sdh2, stronger effect = lower value 0.995 | S. cerevisiae deletion strains, locus YLR027C, strain aat2, stronger effect = lower value 0.996 | S. cerevisiae deletion strains, locus YLR039C, strain RIC1, stronger effect = lower value 0.863 | S. cerevisiae deletion strains, locus YLR058C, strain SHM2, stronger effect = lower value 0.99 | S. cerevisiae deletion strains, locus YLR102C, strain apc9, stronger effect = lower value 1.01 | S. cerevisiae deletion strains, locus YLR113W, strain HOG1, stronger effect = lower value 0.986 | S. cerevisiae deletion strains, locus YLR221C, strain rsa3, stronger effect = lower value 0.98 | S. cerevisiae deletion strains, locus YLR258W, strain gsy2, stronger effect = lower value 0.985 | S. cerevisiae deletion strains, locus YLR262C, strain YPT6 (second series), stronger effect = lower value 0.935 | S. cerevisiae deletion strains, locus YLR262C, strain YPT6, stronger effect = lower value 0.876 | S. cerevisiae deletion strains, locus YLR268W, strain sec22, stronger effect = lower value 0.92 | S. cerevisiae deletion strains, locus YLR320W, strain mms22, stronger effect = lower value 0.993 | S. cerevisiae deletion strains, locus YLR330W, strain CHS5, stronger effect = lower value 0.988 | S. cerevisiae deletion strains, locus YLR342W, strain FKS1 (second series), stronger effect = lower value 1.06 | S. cerevisiae deletion strains, locus YLR342W, strain FKS1, stronger effect = lower value 0.996 | S. cerevisiae deletion strains, locus YLR357W, strain rsc2, stronger effect = lower value 0.99 | S. cerevisiae deletion strains, locus YLR370C, strain arc18, stronger effect = lower value 0.995 | S. cerevisiae deletion strains, locus YLR371W, strain rom2, stronger effect = lower value 0.992 | S. cerevisiae deletion strains, locus YLR384C, strain iki3, stronger effect = lower value 0.995 | S. cerevisiae deletion strains, locus YLR418C, strain cdc73, stronger effect = lower value 1.02 | S. cerevisiae deletion strains, locus YML016C, strain PPZ1, stronger effect = lower value 0.993 | S. cerevisiae deletion strains, locus YML032C, strain rad52, stronger effect = lower value 0.965 | S. cerevisiae deletion strains, locus YML120C, strain ndi1, stronger effect = lower value 0.988 | S. cerevisiae deletion strains, locus YML124C, strain tub3, stronger effect = lower value 0.997 | S. cerevisiae deletion strains, locus YMR058W, strain fet3, stronger effect = lower value 0.999 | S. cerevisiae deletion strains, locus YMR078C, strain ctf18, stronger effect = lower value 0.993 | S. cerevisiae deletion strains, locus YMR125W, strain sto1, stronger effect = lower value 0.992 | S. cerevisiae deletion strains, locus YMR129W, stronger effect = lower value 0.988 | S. cerevisiae deletion strains, locus YMR205C, strain PFK2, stronger effect = lower value 0.991 | S. cerevisiae deletion strains, locus YMR223W, strain ubp8, stronger effect = lower value 1.01 | S. cerevisiae deletion strains, locus YMR231W, strain pep5, stronger effect = lower value 0.997 | S. cerevisiae deletion strains, locus YMR263W, strain SAP30, stronger effect = lower value 0.982 | S. cerevisiae deletion strains, locus YMR307W, strain GAS1, stronger effect = lower value 1.06 | S. cerevisiae deletion strains, locus YNL067W, strain RPL9B, stronger effect = lower value 0.963 | S. cerevisiae deletion strains, locus YNL071W, strain lat1, stronger effect = lower value 0.994 | S. cerevisiae deletion strains, locus YNL128W, strain TEP1, stronger effect = lower value 0.994 | S. cerevisiae deletion strains, locus YNL153C, strain GIM3, stronger effect = lower value 0.976 | S. cerevisiae deletion strains, locus YNL183C, strain NPR1, stronger effect = lower value 0.921 | S. cerevisiae deletion strains, locus YNL209W, strain ssb2, stronger effect = lower value 0.985 | S. cerevisiae deletion strains, locus YNL233W, strain BNI4, stronger effect = lower value 0.985 | S. cerevisiae deletion strains, locus YNL248C, strain rpa49, stronger effect = lower value 0.976 | S. cerevisiae deletion strains, locus YNL250W, strain rad50, stronger effect = lower value 0.983 | S. cerevisiae deletion strains, locus YNL271C, strain bni1, stronger effect = lower value 0.984 | S. cerevisiae deletion strains, locus YNL298W, strain CLA4, stronger effect = lower value 0.978 | S. cerevisiae deletion strains, locus YNL307C, strain MCK1, stronger effect = lower value 0.982 | S. cerevisiae deletion strains, locus YNL322C, strain KRE1 (second series), stronger effect = lower value 0.991 | S. cerevisiae deletion strains, locus YNL322C, strain KRE1, stronger effect = lower value 0.994 | S. cerevisiae deletion strains, locus YNR049C, strain mso1, stronger effect = lower value 0.998 | S. cerevisiae deletion strains, locus YNR052C, strain pop2, stronger effect = lower value 0.992 | S. cerevisiae deletion strains, locus YOL006C, strain TOP1, stronger effect = lower value 0.938 | S. cerevisiae deletion strains, locus YOL012C, strain htz1 0.971 | S. cerevisiae deletion strains, locus YOL147C, strain pex11, stronger effect = lower value 0.989 | S. cerevisiae deletion strains, locus YOR001W, strain rrp6, stronger effect = lower value 0.995 | S. cerevisiae deletion strains, locus YOR061W, strain CKA2, stronger effect = lower value 0.992 | S. cerevisiae deletion strains, locus YOR069W, strain VPS5, stronger effect = lower value 0.995 | S. cerevisiae deletion strains, locus YOR070C, strain gyp1, stronger effect = lower value 0.993 | S. cerevisiae deletion strains, locus YOR080W, strain dia2, stronger effect = lower value 0.996 | S. cerevisiae deletion strains, locus YOR083W, strain WHI5, stronger effect = lower value 0.984 | S. cerevisiae deletion strains, locus YOR106W, strain vam3, stronger effect = lower value 0.995 | S. cerevisiae deletion strains, locus YOR136W, strain idh2, stronger effect = lower value 0.994 | S. cerevisiae deletion strains, locus YOR144C, strain elg1, stronger effect = lower value 0.986 | S. cerevisiae deletion strains, locus YOR184W, strain ser1, stronger effect = lower value 0.979 | S. cerevisiae deletion strains, locus YOR231W, strain MKK1, stronger effect = lower value 0.961 | S. cerevisiae deletion strains, locus YOR265W, strain rbl2, stronger effect = lower value 0.998 | S. cerevisiae deletion strains, locus YOR270C, strain vph1, stronger effect = lower value 1.01 | S. cerevisiae deletion strains, locus YOR290C, strain snf2, stronger effect = lower value 0.986 | S. cerevisiae deletion strains, locus YOR316C, strain cot1, stronger effect = lower value 0.978 | S. cerevisiae deletion strains, locus YPL051W, strain arl3, stronger effect = lower value 0.995 | S. cerevisiae deletion strains, locus YPL055C, strain LGE1, stronger effect = lower value 0.986 | S. cerevisiae deletion strains, locus YPL078C, strain atp4, stronger effect = lower value 0.988 | S. cerevisiae deletion strains, locus YPL106C, strain sse1, stronger effect = lower value 0.977 | S. cerevisiae deletion strains, locus YPL240C, strain hsp82, stronger effect = lower value 0.997 | S. cerevisiae deletion strains, locus YPL241C, strain CIN2, stronger effect = lower value 1 | S. cerevisiae deletion strains, locus YPL256C, strain CLN2, stronger effect = lower value 0.937 | S. cerevisiae deletion strains, locus YPR119W, strain clb2, stronger effect = lower value 0.969 | S. cerevisiae deletion strains, locus YPR141C, strain kar3, stronger effect = lower value 0.987 | S. cerevisiae deletion strains, locus YPR163C, strain tif3, stronger effect = lower value 0.973 | S. cerevisiae deletion strains, locus YPR167C, strain met16, stronger effect = lower value 0.978 | S. cerevisiae deletion strains, strain wtn01, stronger effect = lower value 0.97 | S. cerevisiae strains, strain wild type, stronger effect = lower value 1
